According to PubChem BioAssay (NCATS):
Results filed as inconclusive are left out. Entries that show only a call come without a potency. Active and inactive are the calls of the source. Calls follow the shape of the dose curve; as a rule, active = well fitted cell-killing curve with a large enough effect; inconclusive = small, poorly fitted or top-dose-only effect; inactive = flat fitted curve, though single readings scatter.

Experiment: Cell Viability - LYMP2-013 (AID 970); also: nearly all actives have a fitted effect of over 55% in size
Details: LYMP2-013 lymphoblastoid cells viability; series mostly up to 92.2 µM
Method in brief: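 Cytotoxicity is scored as a concentration-dependent drop in intracellular ATP in human lymphoblastoid cells after 24 hr compound exposure at 37 C. ATP is quantified by luciferase luminescence, and AC50 values come from Hill-equation modeling.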

| SMILES | outcome |
| --- | --- |
| Cc1occc(=O)c1O | inactive |
| C=C(C)[C@H]1CC=C(C)C(=O)C1 | inactive |
| COS(C)(=O)=O | inactive |
| CC1=CC(=O)CC(C)(C)C1(O)/C=C/C(C)=C\C(=O)O (stereo not given) | inactive |
| C=CC(C)(O)CCC=C(C)C (stereo not given) | inactive |

Experiment: Cell Viability - LYMP2-015 (AID 971); also: nearly all actives have a fitted effect of over 55% in size
Details: LYMP2-015 lymphoblastoid cell viability; series mostly up to 92.2 µM
Method in brief: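 Cells are seeded at 2500 per well and incubated 5 hr at 37 C. Compounds are added across a concentration series for 24 hr at 37 C. CellTiter-Glo is added, and luminescence is read after 30 min at room temperature.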

| SMILES | outcome |
| --- | --- |
| Cc1occc(=O)c1O | inactive |
| C=C(C)[C@H]1CC=C(C)C(=O)C1 | inactive |
| COS(C)(=O)=O | inactive |
| CC1=CC(=O)CC(C)(C)C1(O)/C=C/C(C)=C\C(=O)O (stereo not given) | inactive |
| C=CC(C)(O)CCC=C(C)C (stereo not given) | inactive |

Experiment: Cell Viability - LYMP2-017 (AID 972); also: nearly all actives have a fitted effect of over 55% in size
Details: LYMP2-017 lymphoblastoid cell viability; series mostly up to 92.2 µM
Method in brief: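 Cytotoxicity is scored as a concentration-dependent drop in cellular ATP in a human lymphoblastoid line after 24 hr treatment at 37 C. Values are AC50s from Hill-equation modelling.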

| SMILES | outcome |
| --- | --- |
| Cc1occc(=O)c1O | inactive |
| C=C(C)[C@H]1CC=C(C)C(=O)C1 | inactive |
| COS(C)(=O)=O | inactive |
| CC1=CC(=O)CC(C)(C)C1(O)/C=C/C(C)=C\C(=O)O (stereo not given) | inactive |
| C=CC(C)(O)CCC=C(C)C (stereo not given) | inactive |

Experiment: Cell Viability - LYMP2-019 (AID 973); also: nearly all actives have a fitted effect of over 55% in size
Details: LYMP2-019 lymphoblastoid cell line viability; series mostly up to 92.2 µM
Method in brief: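 Cytotoxicity is scored as a concentration-dependent drop in cellular ATP after cells (2500/well) receive compound for 24 hr at 37 C. Tetraoctylammonium bromide serves as positive control.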

| SMILES | outcome |
| --- | --- |
| Cc1occc(=O)c1O | inactive |
| C=C(C)[C@H]1CC=C(C)C(=O)C1 | inactive |
| COS(C)(=O)=O | inactive |
| CC1=CC(=O)CC(C)(C)C1(O)/C=C/C(C)=C\C(=O)O (stereo not given) | inactive |
| C=CC(C)(O)CCC=C(C)C (stereo not given) | inactive |

Experiment: Cell Viability - LYMP2-021 (AID 974)
Details: LYMP2-021 lymphoblastoid cells viability; series mostly up to 92.2 µM
Method in brief: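 Loss of cellular ATP, measured with a luciferase-based CellTiter-Glo readout, serves as the toxicity signal in human lymphoblastoid cells treated for 24 hours at 37 C. Potency is reported as AC50 from a standard Hill model.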

| SMILES | outcome |
| --- | --- |
| Cc1occc(=O)c1O | inactive |
| C=C(C)[C@H]1CC=C(C)C(=O)C1 | inactive |
| COS(C)(=O)=O | inactive |
| CC1=CC(=O)CC(C)(C)C1(O)/C=C/C(C)=C\C(=O)O (stereo not given) | inactive |
| C=CC(C)(O)CCC=C(C)C (stereo not given) | inactive |

Experiment: Cell Viability - LYMP2-023 (AID 975)
Details: LYMP2-023 lymphoblastoid cell viability; series mostly up to 92.2 µM
Method in brief: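 Steps: seed 2500 human lymphoblastoid cells per well, incubate 5 hr at 37 C, add compound for 24 hr at 37 C, add CellTiter-Glo, hold 30 min at room temperature, read luminescence. AC50 derived by Hill modelling.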

| SMILES | outcome |
| --- | --- |
| Cc1occc(=O)c1O | inactive |
| C=C(C)[C@H]1CC=C(C)C(=O)C1 | inactive |
| COS(C)(=O)=O | inactive |
| CC1=CC(=O)CC(C)(C)C1(O)/C=C/C(C)=C\C(=O)O (stereo not given) | inactive |
| C=CC(C)(O)CCC=C(C)C (stereo not given) | inactive |

Experiment: Cell Viability - LYMP2-025 (AID 976)
Details: LYMP2-025 lymphoblastoid cell viability; series mostly up to 92.2 µM
Method in brief: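 Acute cytotoxicity is scored as a concentration-dependent fall in intracellular ATP, measured by luciferase luminescence, in human lymphoblastoid LYMP2-025 cells exposed to compound for 24 hours at 37 C. AC50 values come from standard Hill fits.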

| SMILES | outcome |
| --- | --- |
| Cc1occc(=O)c1O | inactive |
| C=C(C)[C@H]1CC=C(C)C(=O)C1 | inactive |
| COS(C)(=O)=O | inactive |
| CC1=CC(=O)CC(C)(C)C1(O)/C=C/C(C)=C\C(=O)O (stereo not given) | inactive |
| C=CC(C)(O)CCC=C(C)C (stereo not given) | inactive |

Experiment: Cell Viability - LYMP2-002 (AID 977);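 also: compound exposure lasted 24 h at 37 °C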
Details: LYMP2-002 lymphoblastoid cell viability, qHTS; series mostly up to 92.2 µM
Method in brief: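 Human lymphoblastoid cells (2500/well) in complete medium were preincubated 5 hr at 37 C, then exposed to compounds for 24 hr at 37 C. Intracellular ATP was read by CellTiter-Glo luminescence; AC50 came from Hill-equation concentration-response fits.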

| SMILES | outcome |
| --- | --- |
| Cc1occc(=O)c1O | inactive |
| C=C(C)[C@H]1CC=C(C)C(=O)C1 | inactive |
| COS(C)(=O)=O | inactive |
| CC1=CC(=O)CC(C)(C)C1(O)/C=C/C(C)=C\C(=O)O (stereo not given) | inactive |
| C=CC(C)(O)CCC=C(C)C (stereo not given) | inactive |

Experiment: Cell Viability - LYMP2-006 (AID 978); also: nearly all actives have a fitted effect of over 60% in size
Details: LYMP2-006 lymphoblastoid cell viability, qHTS; series mostly up to 92.2 µM
Method in brief: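 Cells are seeded at 2500 per well and rested 5 hr at 37 C. Compounds are added across a concentration series for 24 hr at 37 C, after which ATP is quantified by luciferase luminescence.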

| SMILES | outcome |
| --- | --- |
| Cc1occc(=O)c1O | inactive |
| C=C(C)[C@H]1CC=C(C)C(=O)C1 | inactive |
| COS(C)(=O)=O | inactive |
| CC1=CC(=O)CC(C)(C)C1(O)/C=C/C(C)=C\C(=O)O (stereo not given) | inactive |
| C=CC(C)(O)CCC=C(C)C (stereo not given) | inactive |

Experiment: Cell Viability - LYMP2-007 (AID 979);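 also: cells exposed to compound for 24 h before reading; nearly all actives have a fitted effect of over 60% in size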
Details: LYMP2-007 lymphoblastoid cell viability; series mostly up to 92.2 µM
Method in brief: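 Cells are seeded at 2500 per well and rested 5 hr. Compounds are then added over a concentration series for 24 hr at 37 C. CellTiter-Glo is added for 30 min at room temperature before luminescence reading.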

| SMILES | outcome |
| --- | --- |
| Cc1occc(=O)c1O | inactive |
| C=C(C)[C@H]1CC=C(C)C(=O)C1 | inactive |
| COS(C)(=O)=O | inactive |
| CC1=CC(=O)CC(C)(C)C1(O)/C=C/C(C)=C\C(=O)O (stereo not given) | inactive |
| C=CC(C)(O)CCC=C(C)C (stereo not given) | inactive |

Experiment: Cell Viability - LYMP2-008 (AID 980); also: nearly all actives have a fitted effect of over 60% in size
Details: LYMP2-008 lymphoblastoid cell viability, qHTS; series mostly up to 92.2 µM
Method in brief: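 Cells seeded at 2500/well and rested 5 hr at 37 C; compounds added over a concentration range and incubated 24 hr at 37 C; CellTiter-Glo added, 30 min at room temperature; luminescence read and AC50 fitted with Hill model.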

| SMILES | outcome |
| --- | --- |
| Cc1occc(=O)c1O | inactive |
| C=C(C)[C@H]1CC=C(C)C(=O)C1 | inactive |
| COS(C)(=O)=O | inactive |
| CC1=CC(=O)CC(C)(C)C1(O)/C=C/C(C)=C\C(=O)O (stereo not given) | inactive |
| C=CC(C)(O)CCC=C(C)C (stereo not given) | inactive |

Experiment: Cell Viability - LYMP2-010 (AID 981); also: nearly all actives have a fitted effect of over 55% in size
Details: LYMP2-010 lymphoblastoid cell viability, qHTS; series mostly up to 92.2 µM
Method in brief: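 Steps: seed 2500 LYMP2-010 cells per well; incubate 5 hr at 37 C; add compound; incubate 24 hr at 37 C; add CellTiter-Glo, wait 30 min at room temperature; read luminescence. Concentration-response fitted to Hill equation for AC50.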

| SMILES | outcome |
| --- | --- |
| Cc1occc(=O)c1O | inactive |
| C=C(C)[C@H]1CC=C(C)C(=O)C1 | inactive |
| COS(C)(=O)=O | inactive |
| CC1=CC(=O)CC(C)(C)C1(O)/C=C/C(C)=C\C(=O)O (stereo not given) | inactive |
| C=CC(C)(O)CCC=C(C)C (stereo not given) | inactive |

Experiment: Cell Viability - LYMP2-012 (AID 982)
Details: LYMP2-012 lymphoblastoid cell viability qHTS; series mostly up to 92.2 µM

| SMILES | outcome |
| --- | --- |
| Cc1occc(=O)c1O | inactive |
| C=C(C)[C@H]1CC=C(C)C(=O)C1 | inactive |
| COS(C)(=O)=O | inactive |
| CC1=CC(=O)CC(C)(C)C1(O)/C=C/C(C)=C\C(=O)O (stereo not given) | inactive |
| C=CC(C)(O)CCC=C(C)C (stereo not given) | inactive |

Experiment: Cell Viability - LYMP2-014 (AID 983); also: nearly all actives have a fitted effect of over 50% in size
Details: LYMP2-014 lymphoblastoid cells, viability qHTS; series mostly up to 92.2 µM
Method in brief: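 Cells are plated at 2500/well and left 5 hr at 37 C. Compounds are added across a concentration range and incubated 24 hr at 37 C in complete medium. CellTiter-Glo is added, and luminescence is read after 30 min at room temperature.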

| SMILES | outcome |
| --- | --- |
| Cc1occc(=O)c1O | inactive |
| C=C(C)[C@H]1CC=C(C)C(=O)C1 | inactive |
| COS(C)(=O)=O | inactive |
| CC1=CC(=O)CC(C)(C)C1(O)/C=C/C(C)=C\C(=O)O (stereo not given) | inactive |
| C=CC(C)(O)CCC=C(C)C (stereo not given) | inactive |

Experiment: Cell Viability - LYMP2-016 (AID 984); also: nearly all actives have a fitted effect of over 55% in size
Details: LYMP2-016 lymphoblastoid cell viability, qHTS; series mostly up to 92.2 µM
Method in brief: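 Cells were seeded at 2500 per well and rested 5 hr before a 24 hr compound exposure at 37 C. Viability was then gauged as cellular ATP by luciferase luminescence, with AC50 values fitted to the Hill equation.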

| SMILES | outcome |
| --- | --- |
| Cc1occc(=O)c1O | inactive |
| C=C(C)[C@H]1CC=C(C)C(=O)C1 | inactive |
| COS(C)(=O)=O | inactive |
| CC1=CC(=O)CC(C)(C)C1(O)/C=C/C(C)=C\C(=O)O (stereo not given) | inactive |
| C=CC(C)(O)CCC=C(C)C (stereo not given) | inactive |

Experiment: Cell Viability - LYMP2-018 (AID 985); also: nearly all actives have a fitted effect of over 50% in size
Details: LYMP2-018 lymphoblastoid cells, viability (qHTS); series mostly up to 92.2 µM
Method in brief: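 Seed 2500 lymphoblastoid cells per well, incubate 5 hr at 37 C, add compound and incubate 24 hr at 37 C, add CellTiter-Glo, wait 30 min at room temperature, then read luminescence.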

| SMILES | outcome |
| --- | --- |
| Cc1occc(=O)c1O | inactive |
| C=C(C)[C@H]1CC=C(C)C(=O)C1 | inactive |
| COS(C)(=O)=O | inactive |
| CC1=CC(=O)CC(C)(C)C1(O)/C=C/C(C)=C\C(=O)O (stereo not given) | inactive |
| C=CC(C)(O)CCC=C(C)C (stereo not given) | inactive |

Experiment: Cell Viability - LYMP2-020 (AID 986); also: nearly all actives have a fitted effect of over 55% in size
Details: series mostly up to 92.2 µM
Method in brief: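 Seed 2500 cells per well and incubate 5 hr at 37 C. Add compounds at a concentration series and incubate 24 hr at 37 C. Add CellTiter-Glo, wait 30 min at RT, read luminescence, and fit a Hill curve for AC50.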

| SMILES | outcome |
| --- | --- |
| Cc1occc(=O)c1O | inactive |
| C=C(C)[C@H]1CC=C(C)C(=O)C1 | inactive |
| COS(C)(=O)=O | inactive |
| CC1=CC(=O)CC(C)(C)C1(O)/C=C/C(C)=C\C(=O)O (stereo not given) | inactive |
| C=CC(C)(O)CCC=C(C)C (stereo not given) | inactive |

Experiment: Cell Viability - LYMP2-022 (AID 987); also: nearly all actives have a fitted effect of over 55% in size
Details: LYMP2-022 lymphoblastoid cell viability; series mostly up to 92.2 µM
Method in brief: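 Cells were seeded at 2500 per well, rested 5 hr at 37 C, and treated with titrated compounds for 24 hr at 37 C. Cellular ATP was then quantified by luciferase luminescence, and AC50 values were derived from Hill-modelled concentration-response curves.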

| SMILES | outcome |
| --- | --- |
| Cc1occc(=O)c1O | inactive |
| C=C(C)[C@H]1CC=C(C)C(=O)C1 | inactive |
| COS(C)(=O)=O | inactive |
| CC1=CC(=O)CC(C)(C)C1(O)/C=C/C(C)=C\C(=O)O (stereo not given) | inactive |
| C=CC(C)(O)CCC=C(C)C (stereo not given) | inactive |

Experiment: Cell Viability - LYMP2-024 (AID 988); also: nearly all actives have a fitted effect of over 60% in size
Details: LYMP2-024 lymphoblastoid cell viability; series mostly up to 92.2 µM
Method in brief: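 qHTS cytotoxicity, human lymphoblastoid line, complete medium; 24 h cpd treatment, 37 C; CellTiter-Glo ATP luminescence readout; tetraoctylammonium bromide positive control; AC50 via Hill fit.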

| SMILES | outcome |
| --- | --- |
| Cc1occc(=O)c1O | inactive |
| C=C(C)[C@H]1CC=C(C)C(=O)C1 | inactive |
| COS(C)(=O)=O | inactive |
| CC1=CC(=O)CC(C)(C)C1(O)/C=C/C(C)=C\C(=O)O (stereo not given) | inactive |
| C=CC(C)(O)CCC=C(C)C (stereo not given) | inactive |
